High-throughput results: PubChem, National Center for Advancing Translational Sciences (NCATS)
Sampled rows, rich in hits. Any-hit rate of the full collection: about 0.85%.
GAA glycogen mod = inhibitors or activators of human alpha-glucosidase glycogen cleavage. P10253. recombinant GAA, glycogen substrate, Amplex Red glucose oxidase fluorescence. Potency, µM (highest dose often 76.4 µM), inactives show top-dose activity change, negative = inhibition, usual class: inhibitors. 300,000 compounds, 0.38% hits;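 note: potency is the fitted concentration of half-maximal effect; 0% = full enzyme reaction and -100% = no-enzyme basal signal; the screen sought inhibitors and activators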
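Recombinant human enzyme (4 nM); glycogen substrate; 37 C, 40 min, pH 5.0. Readout: coupled glucose oxidase/Amplex Red fluorescence.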
aGlu spleen mod = inhibits or activates alpha-glucosidase in human spleen homogenate. Potency, µM (top dose mostly 79.9 µM), without a hit: at the top dose activity change, negative = inhibition, actives largely listed as inhibitors. AID 2112. P10253. human spleen homogenate, 4-MU-alpha-glucoside fluorescence. 240,000 compounds, 0.006% hits;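 note: potency is the fitted concentration of half-maximal effect; 0% = enzyme with vehicle and -100% = no enzyme basal signal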
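Human spleen homogenate (1 ug) with 4-methylumbelliferyl-alpha-D-glucopyranoside (1 mM final) in 50 mM citrate/phosphate pH 5.0, 0.01% Tween-20; 40 min at 37 C. Stopped at pH 10; 4-MU fluorescence Ex 365/Em 440 nm; AC50 by Hill fit.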
B2AR arrestin = recruits beta-arrestin to the human beta2-adrenergic receptor; Potency, µM (doses to about 46.1 µM), for inactives: at the top dose activation, most hits filed as activators; beta-arrestin recruitment to beta2AR, cell-based reporter; AID 492947; 330,000 compounds, 0.02% hits;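 note: potency is the fitted concentration of half-maximal effect; 0% = DMSO controls and full agonism = EC100 isoproterenol or metaproterenol; nearly all actives have a fitted effect of over 65% in size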
Target sequence (P07550 whole entry, looked up): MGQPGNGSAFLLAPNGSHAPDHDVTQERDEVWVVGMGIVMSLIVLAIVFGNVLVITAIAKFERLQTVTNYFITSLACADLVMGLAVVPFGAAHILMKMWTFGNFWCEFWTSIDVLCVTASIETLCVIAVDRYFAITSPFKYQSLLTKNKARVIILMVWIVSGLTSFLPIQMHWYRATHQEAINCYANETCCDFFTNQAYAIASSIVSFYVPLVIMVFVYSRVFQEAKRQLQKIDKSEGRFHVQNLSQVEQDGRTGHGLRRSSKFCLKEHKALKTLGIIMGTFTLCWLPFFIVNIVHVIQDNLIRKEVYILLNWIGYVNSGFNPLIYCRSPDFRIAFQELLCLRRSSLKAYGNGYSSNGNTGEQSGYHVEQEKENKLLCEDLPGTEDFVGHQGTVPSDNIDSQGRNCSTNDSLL
GAA inh = inhibitors of human lysosomal alpha-glucosidase | 200,000 compounds, 0.005% hits | Potency, µM (titrated, usually from 76.9 µM), for inactives: at the highest dose activity change, negative = inhibition, actives largely listed as inhibitors | AID 1466 | purified human GAA, 4-MU-alpha-glucoside fluorescence;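 note: potency is the fitted concentration of half-maximal effect; plate controls were uninhibited enzyme wells for no effect and no-enzyme background for full effect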
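Human alpha-glucosidase, 4 nM, pre-mixed with test compounds before 400 uM 4-methylumbelliferyl substrate; 20 min room temperature at pH 5.0. Fluorescence read after pH 10 stop; AC50 values from Hill-equation fits.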
Coupling enz = coupling enzyme interference in Giardia aldolase counter-screen; coupling enzyme system counterscreen, AmpLite Red fluorescence; activity change, negative = inhibition, % at 58.2 µM, hits read low; 290,000 compounds, 0.67% hits; in the data active = activity change below about -30%
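Counterscreen of the coupled detection system alone, without aldolase: glyceraldehyde-3-phosphate coupling enzymes plus AmpLite Red readout. Compounds at 57.5 uM final, 10 min RT preincubation, 20 min RT reaction, fluorescence 525/598 nm.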
* marks the source's active call; other numbers are inactive results; ! = not active in a repeat; [ ] = dose if it differs, or a comment. Unless noted, calls come from the whole dose curve; as a rule, active = well fitted curve in the direction sought with a large enough effect; inconclusive = small, poorly fitted or top-dose-only effect, or another doubt; inactive = no such curve, though single readings can be large; an effect the other way counts as inactive or inconclusive. Unless noted, % is set by controls: 0 for no effect and ±100 for the full control effect.

Results for COc1cccc(OC)c1OCCNC(C)(C)C ?
GAA glycogen mod: -2%; aGlu spleen mod: 9%; B2AR arrestin: -1%; GAA inh: inconclusive; Coupling enz: -1

How did Oc1c(Cl)cc(Cl)c2c1NCCC2 do in these assays?
GAA glycogen mod: 14µM*; aGlu spleen mod: 5%; B2AR arrestin: -2%; GAA inh: 3%; Coupling enz: -48*

Results for CCOC(=O)N1CCc2c(sc(N)c2C#N)C1 ?
GAA glycogen mod: inconclusive; aGlu spleen mod: -2%; B2AR arrestin: -1%; Coupling enz: -6

What do the screens show for `COC(=O)CCC(=O)OC1(C)C(=O)C=C2C=C(C3CC3)N(c3ccc(CO)cc3)C=C2C1=O` (configuration not stated)?
aGlu spleen mod: -2%[17.4 µM]; Coupling enz: -25

Results for NC(=S)Nc1cccc2cnccc12 ?
GAA glycogen mod: 0%; aGlu spleen mod: 2%; B2AR arrestin: 0%; GAA inh: 4%; Coupling enz: 1

Results for Cc1cccc2cc(C#N)c(NCCNS(=O)(=O)c3ccccc3)nc12 ?
GAA glycogen mod: -4%; aGlu spleen mod: -1%; B2AR arrestin: 0%; GAA inh: 12%; Coupling enz: -4

How did Nc1ccc2nc(-c3cc(Cl)c(N)c(Cl)c3)[nH]c2c1 do in these assays?
GAA glycogen mod: 12µM*; aGlu spleen mod: -1%; B2AR arrestin: 0%; GAA inh: 4%; Coupling enz: -1

Results for COc1ccc(C2CC(=O)Oc3c(C(CCN4CCOCC4)c4ccc5c(c4)OCO5)c(OC)cc(OC)c32)cc1 (configuration not stated) ?
aGlu spleen mod: 15%; Coupling enz: 3

What do the screens show for `CN(C)c1ncc2nc(-c3cc(F)cc(F)c3)c(=O)n(-c3ccccc3)c2n1`?
aGlu spleen mod: 12%; Coupling enz: 3

What do the screens show for `COC(=O)c1[nH]c2ccc(C)cc2c1NS(=O)(=O)c1ccc(F)cc1`?
GAA glycogen mod: 10µM*; aGlu spleen mod: -5%; B2AR arrestin: 2%; GAA inh: 8%; Coupling enz: 0

What do the screens show for `Cc1ccccc1NC(=S)Nc1cccc2cnccc12`?
GAA glycogen mod: -10%; aGlu spleen mod: -2%; B2AR arrestin: 0%; GAA inh: 1%; Coupling enz: -52*

What do the screens show for `O=C(O)c1cccc(N/N=C/c2cccc3ccccc23)c1`?
GAA glycogen mod: 32µM*; B2AR arrestin: 0%; Coupling enz: 6

How did COc1ccc(N2C(=O)[C@@H]3[C@H](C2=O)[C@H](C(=O)c2ccc(OC(C)=O)cc2)N2N=CC=C[C@@H]32)cc1 do in these assays?
GAA glycogen mod: -4%; aGlu spleen mod: -16%; B2AR arrestin: 0%; GAA inh: -8%; Coupling enz: -14

How did Cc1c(Cl)cccc1NC(=O)CC1Oc2ccccc2NC1=O (configuration not stated) do in these assays?
GAA glycogen mod: 5%; B2AR arrestin: -1%; Coupling enz: -1

How did Cc1ccn2c(Nc3ccc4c(c3)OCO4)c(-c3ccc(O)cc3)nc2c1 do in these assays?
GAA glycogen mod: 11µM*; aGlu spleen mod: -1%; B2AR arrestin: 5%; Coupling enz: 1

How did CC1C(=O)NN=C1C(=O)N/N=C\C(Br)=C\c1ccccc1 (configuration not stated) do in these assays?
GAA glycogen mod: 25µM*; aGlu spleen mod: -2%; B2AR arrestin: 0%; GAA inh: 6%; Coupling enz: 1

What do the screens show for `CCOC(=O)c1c(C)oc2c1c(C=NCc1ccccn1)c(O)c1ccccc12`?
GAA glycogen mod: inconclusive; aGlu spleen mod: -3%; B2AR arrestin: 0%; GAA inh: -13%; Coupling enz: -53*

Results for COc1cccc(OC)c1OCCN(C)C ?
GAA glycogen mod: -7%; aGlu spleen mod: -3%; B2AR arrestin: 0%; GAA inh: -3%; Coupling enz: -34*

What do the screens show for `CCCN1CCCc2cc(CN(CCCN3CCOCC3)C(=O)Nc3ccc(OCC)cc3)ccc21`?
GAA glycogen mod: 3.5µM*; aGlu spleen mod: 0%; B2AR arrestin: 0%; GAA inh: inconclusive; Coupling enz: -12

Results for CC(C)(C)C(=O)/C=C/Nc1ccccc1O ?
GAA glycogen mod: 14µM*; aGlu spleen mod: 0%; B2AR arrestin: 0%; GAA inh: 2%; Coupling enz: -4

What do the screens show for `CCOC(=O)C1CCN(c2nc3ccccc3nc2C(C#N)C(=O)NCCc2ccccc2)CC1` (configuration not stated)?
GAA glycogen mod: 14µM*; aGlu spleen mod: -10%; B2AR arrestin: -2%; GAA inh: -5%[15.4 µM]; Coupling enz: 1
